# PubChem BioAssay AID504467 (National Center for Advancing Translational Sciences (NCATS), 2011)
# The whole screen tested about 330,000 compounds, of which about 7,700 (2.3%) were called active. Roughly 26% stayed inconclusive and do not appear here. Shown is part of a subset that was picked to be rich in actives. Unmarked numbers belong to inactive results. Calls come from the whole dose curve; as a rule, active = well fitted inhibition curve with a large enough effect; inconclusive = small, poorly fitted or top-dose-only effect, or effect the other way; inactive = flat fitted curve, though single readings scatter.
# Experiment: qHTS screen for small molecules that inhibit ELG1-dependent DNA repair in human embryonic kidney (HEK293T) cells expressing luciferase-tagged ELG1; note: nearly all actives have a fitted effect of over 55% in size
# Settings: HEK293T ELG1-luciferase reporter, luminescence, 16 h, DNA damage induced by 5-fluorouridine; series mostly up to 46.1 µM; activity change, negative = inhibition: at the top concentration
# Procedure, shortened: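 5-Fluorouridine DNA damage + compound/DMSO, 2,000 cells/well, 16 h, 37 °C/5% CO2. ONE-Glo, 30 min RT, luminescence. Readout = decrease in reporter signal.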
# % is set by controls: 0 for no effect and ±100 for the full control effect; potency is the fitted concentration of half-maximal effect.
SMILES,"activity change, negative = inhibition [%]",Potency
COc1ccc(-c2noc(CCCC(=O)NC3CCCC3)n2)cc1OC,-29,–
O=C(c1c(Cl)cccc1Cl)N1CCN(c2cccc3[nH]ccc23)CC1,–,18.3 µM (active)
Cc1ccc2cc(C)c(N3CCN(c4ccc(F)cc4)CC3)nc2c1,2.56,–
CC(C)(C)OC(=O)C1=C(CO)CS[C@@H]2[C@H](NC(=O)Cc3ccccc3)C(=O)N12,11.9,–
COc1ccc(NC(C)=O)cc1NC(=O)CN1CCN(c2ccccn2)CC1,9.16,–
CCn1c(=O)c2ccccc2n(CC(=O)N2CCCc3ccccc32)c1=O,-16.6,–
COC(=O)c1c(NC(=O)COC(=O)[C@@H](NS(=O)(=O)c2ccccc2)C(C)C)sc2c1CCC2,–,25.9 µM (active)
Cc1ccc(Br)c(NS(=O)(=O)c2cccc(C(=O)N3CCNC(=O)C3)c2)c1,11.5,–
CC(C)COc1ccc(C(=O)NNC(=O)CCC(=O)c2cccs2)cc1,0,–
O=c1c2c(ncn1Cc1ccccc1)nc1n2CCC1,2.62,–
Cc1cc(Br)ccc1NC(=O)c1cnc(N2CCN(c3ccccn3)CC2)c2ccccc12,–,11.6 µM (active)
COc1cccc(NC(=O)C2CCCN(c3ncnc4c3nc3n4CCCCC3)C2)c1 (stereo not drawn),–,14.6 µM (active)
c1ccc(-c2oc3ncnc(N4CCOCC4)c3c2-c2ccccc2)cc1,2.31,–
CC(=O)N1c2ccc(S(=O)(=O)N3CCC(C(=O)NC4CCCC(C)C4C)CC3)cc2CC1C (stereo not drawn),0,–
CCN(CC)S(=O)(=O)c1cc(C(=O)Nc2cc(S(=O)(=O)N3CCOCC3)ccc2N2CCCC2)ccc1F,-9.98,–
CC1CCC(NS(=O)(=O)c2ccc3c(c2)CC(=O)N3)CC1 (stereo not drawn),22.5,–
COc1ccc(CN2C3CCCC2CC(NC(=O)c2cccc(F)c2)C3)cc1 (stereo not drawn),7.95,–
Cc1cccc2cc(CN(Cc3nnnn3Cc3ccccc3)C3CCCC3)c(=O)[nH]c12,–,20.6 µM (active)
Cc1ccc(Nc2nc(N3CCOCC3)nc(N3CCOCC3)n2)cc1Cl,–,0.651 µM (active)
Cc1cc(C)cc(NC(=O)CCN2C(=O)c3ccccc3C2=O)c1,-4.22,–

SMILES,"activity change, negative = inhibition [%]",Potency
Cc1ccc2nc(NC(=O)C3CCN(S(=O)(=O)c4ccc5c(c4)oc(=O)n5C)CC3)sc2c1,–,10.3 µM (active)
Cn1cc(CCC(=O)NC2CC2)c2ccccc21,-3.64,–
C=CCn1c(SCc2cc(C(=O)OC)c(C)o2)nnc1-c1ccncc1,-5.1,–
COc1ccc(C(=O)NC(=S)Nc2ccccc2N2CCN(S(C)(=O)=O)CC2)cc1OC,–,14.6 µM (active)
Cc1nn(-c2ccccc2)c(C)c1NC(=O)CCl,-3.28,–
COc1cc(/C=N\NC(=O)CNC(=O)c2cccc([N+](=O)[O-])c2)ccc1O,-5.46,–
CN(c1ccc(OCC(=O)O)cc1)S(=O)(=O)c1ccc2ccccc2c1,6.18,–
C[C@H](CO)N1C[C@H](C)[C@@H](CN(C)S(=O)(=O)c2ccc(F)cc2)Oc2c(NC(=O)Nc3ccccc3)cccc2C1=O,-18.3,–
COCCn1c(SCC(=O)Nc2ccc3c(c2)CCC3)nc2ccccc2c1=O,-28.4,–
O=C(O)c1ccc(NC(=O)c2cn(-c3ccccc3)nc2-c2ccc(Cl)cc2)cc1,23.2,–
COC(=O)COc1ccc(S(=O)(=O)N2CCOCC2)cc1,-1.32,–
CN(c1ccccc1)S(=O)(=O)c1ccc(Cl)c(C(=O)NCCc2c[nH]c3ccccc23)c1,–,18.4 µM (active)
CCOc1ccccc1OCC(=O)Nc1ccccc1C(=O)NC1CC1,-13.3,–
CN1CCN(S(=O)(=O)c2ccc(Nc3ccc(F)cc3)nc2)CC1,0.234,–
COc1ccc(CCNC(=O)CSc2nc3[nH]ncc3c(=O)n2-c2cccc(C(F)(F)F)c2)cc1OC,-14.2,–
CCCNS(=O)(=O)c1ccc(CCC(=O)N2CCCC2)cc1,-1.71,–
CC(C)(C)n1ncc2c(=O)n(Cc3ccc(Cl)cc3)cnc21,–,20.6 µM (active)
COc1ccc(Cn2c(=S)[nH]c3cc(C(=O)NCCCN4CCOCC4)ccc3c2=O)cc1,-1.8,–
COCCCNC(=O)CC1C[C@H](C(=O)N2CCCCC2)[C@@]2(CCc3ccccc3)c3[nH]c4ccccc4c3CCN2C1=O (stereo partly drawn),7.79,–
Cn1c(=O)c2c(nc(NCc3ccccc3)n2CC(N)=O)n(C)c1=O,-6.05,–

SMILES,"activity change, negative = inhibition [%]",Potency
COc1ccc2oc(C)c(NC(C)=O)c2c1,0.987,–
COc1ccc(NC(=O)c2sc(N3CCOCC3)nc2-c2ccccc2)c(OC)c1,–,13 µM (active)
CC1CC(C)CN(CCOc2cccc3ccccc23)C1 (stereo not drawn),2.83,–
CCCCN(C(=O)c1ccc2ccccc2c1)c1c(N)n(CCCC)c(=O)[nH]c1=O,0,–
Cc1ccc(NC(=O)C2CC2)cc1S(=O)(=O)N1CCOCC1,-2.57,–
CCCCNc1nc2c(c(=O)[nH]c(=O)n2C)n1CCOc1ccccc1,-13.5,–
O=C(c1ccc(Cl)c(Cl)c1)N1CCCC1,5.11,–
O=c1oc2ccccc2c(NC2CCCCC2)c1NS(=O)(=O)c1ccc(Cl)cc1,-0.699,–
CC(=O)NCCn1c(SCC(=O)Nc2ccc(C)cc2)nc2ccccc2c1=O,-0.151,–
O=c1c2[nH]c3ccc(Cl)cc3c2ncn1Cc1ccccn1,3.64,–
COCCn1cnnc1SCC(=O)Nc1cccc(S(=O)(=O)N2CCCCC2)c1,4.22,–
CCn1c(SCC(=O)Nc2ccccc2F)nc2c(c1=O)SC(C)C2 (stereo not drawn),-13.6,–
Cc1ccc(CC(=O)N(C)CC(=O)N(CC(C)C)c2c(N)n(CC(C)C)c(=O)[nH]c2=O)cc1C,5.07,–
CCCn1c(C(C)Nc2nc(-c3ccc(C)cc3)cs2)nc2cc(Cl)c(N3CCCCC3)cc21 (stereo not drawn),16.4,–
COC(=O)c1c(NC(=O)c2ccccc2F)sc2c1C(C(=O)OC)CC2 (stereo not drawn),-3.34,–
Cn1ccsc1=NC(=O)c1cc(S(=O)(=O)N2CCOCC2)ccc1Cl,10.7,–
O=S(=O)(c1cccs1)N1CCN(Cc2ccccc2)CC1,-2.29,–
COc1ccc(NC(=O)CC2SC(N3CCCCC3)=NC2=O)cc1OC (stereo not drawn),27.7,–
